Screens as filed in PubChem.
Rows were chosen to be rich in hits. Some 3.2% of all compounds tested hit in one or more screens of this group.
ANO1 block: inhibitors of mouse TMEM16A calcium-activated chloride channel; Q8BHY3; HEK293 TMEM16A/YFP iodide influx fluorescence, ionomycin; normalized B-score (activity score, 25-100; higher = stronger inhibition) at 10 µM; 1.2% of 310,000 active; AID 588511;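 active means ratio plate-corrected score three or more library SD toward inhibition, starting fluorescence score within five deviations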;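 further: score derived from kinetic fluorescence span divided by baseline fluorescence per well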
ANO1 activ: activators or potentiators of mouse TMEM16A chloride channel. B-score at 10 µM. 0.3% of 340,000 active. Q8BHY3. HEK293 TMEM16A/YFP-H148Q/I152L, iodide quench fluorescence; hits give low values. AID 623877;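 active means fluorescence-ratio B-score plate-corrected deviation score at least 3 library SD below zero, with starting fluorescence score within 5 deviations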;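 further: channel opened by trigger with iodide after compound preincubation; score built on the fluorescence ratio of max minus min over baseline; more negative score means more quench and so TMEM16A activation or potentiation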
PHOSPHO1 block: PHOSPHO1 (human) inhibition; 1.1% of 290,000 active; recombinant PHOSPHO1, absorbance phosphatase assay; AID 1565; Q8TCT1; inhibition, % at 13.3 µM; in the data active means inhibition above about 60%
Target sequence (Q8TCT1 whole entry, looked up): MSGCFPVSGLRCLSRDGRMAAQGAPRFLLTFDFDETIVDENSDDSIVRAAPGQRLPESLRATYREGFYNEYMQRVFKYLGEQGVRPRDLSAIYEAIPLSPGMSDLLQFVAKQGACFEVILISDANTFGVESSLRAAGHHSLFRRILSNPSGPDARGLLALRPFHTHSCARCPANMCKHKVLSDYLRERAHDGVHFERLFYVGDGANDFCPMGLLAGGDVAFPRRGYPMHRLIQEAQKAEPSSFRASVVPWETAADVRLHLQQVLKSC
CHT allo act: allosterically activates the human high affinity choline transporter; 0.49% of 310,000 active; CHT-expressing cells, membrane potential dye, choline EC20; hits give high values; LV-AA mutant CHT in HEK293 cells; B-score at 10 µM;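 active means initial fluorescence not abnormally high and integrated response B-score, plate-corrected, over 3 SD above library mean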
CHT block: human CHT choline transport inhibition | B-score at 10 µM | 0.86% of 310,000 active | CHT-expressing cells, membrane potential dye, choline response; hits give low values;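 active means B-score over 3 SD under the library average, and starting fluorescence ratio not unusually high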;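 further: choline stimulus applied at its EC90 after an EC20 pre-addition; B-score computed on integrated fluorescence ratio after choline addition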
HDAC3 inhib: inhibitors of human histone deacetylase 3; inhibition, % at 8.3 µM; 0.15% of 320,000 active; recombinant HDAC3, fluorogenic peptide/trypsin coupled, fluorescence; in the data active means inhibition above about 26%, passing the limit was not always enough
Active calls of the source: *; i = inactive; ? = inconclusive; · = no result shown.

SMILES	ANO1 block	ANO1 activ	PHOSPHO1 block	CHT allo act	CHT block	HDAC3 inhib
CCOC(=O)N1CCN(C(=O)C2CCC(=O)N(CCCN3CCCC3=O)C2)CC1 (stereo not drawn)	i	i	37	i	i	-16
O=C1ON=C(c2ccccc2)/C1=C/c1ccc(-c2ccccc2[N+](=O)[O-])o1	25*	-6.2*	12	i	i	4
O=C(NCCc1ccccc1)N1c2ccccc2Sc2ccccc21	100*	i	19	i	i	1
N/C(Cn1cncn1)=N\NC(=O)C(=O)Nc1cccc(C(F)(F)F)c1	i	i	60*	i	i	-7
COc1ccc(N(C)C(=O)C2CCCN2S(=O)(=O)c2cccc3nsnc23)c(OC)c1 (stereo not drawn)	i	i	64*	i	i	2
COc1ccc(Cl)cc1NC(=O)C(C)NC(c1ccccc1)c1ccccc1 (stereo not drawn)	i	i	-4	i	i	1
C(=C\c1ccccc1)/CSc1nnc(-c2ccncc2)n1Cc1ccco1	i	i	64*	i	i	-1
Cc1cc(O)cc(=O)n1Cc1ccco1	i	i	26	i	i	4
Cn1cccc1/C=N/NC(=O)c1ccncc1	i	i	33	i	i	3
Cc1ccc(OCC(=O)NCCc2nc3ccccc3[nH]2)c(C)c1	i	i	61*	i	i	-2
Clc1nc(-c2ccccc2)ncc1Oc1ccccc1	i	i	·	i	i	-3
CCc1nc(N2CCOCC2)c(C#N)c2c1COC(C)(C)C2	i	i	-5	i	i	-27
Cc1cc(C)cc(NC(=O)N2CCN(Cc3ccc4c(c3)OCO4)CC2)c1	i	i	42	i	i	6
CS(=O)Cc1cc(Sc2ccccc2)nc(-c2cccnc2)n1 (stereo not drawn)	i	i	8	i	i	0
COc1ccc(C(=O)Nc2cc(C)on2)c(OC)c1	i	i	·	i	i	-5
C/C=C1\COC(C(=O)NCc2ccncc2)(C(F)(F)F)C=C1C=C1CCCCC1 (stereo not drawn)	i	i	·	i	i	7
CN(c1ccc(C(=O)NCc2ccccn2)cc1)S(=O)(=O)c1ccc(Cl)cc1	i	i	61*	i	i	3
Cc1ccc(Cn2c(SCC(=O)N/N=C/c3ccc(C)o3)nc3ccccc32)cc1	i	i	91*	i	i	24
CCN(CC)CCCn1c(SCC(=O)NCC2CCCO2)nc2ccccc2c1=O (stereo not drawn)	·	i	·	·	·	·
Cc1cc2nc3c(=O)[nH]c(=S)[nH]c3nc2cc1NC(=O)C(F)(F)F	i	-5.2*	36	i	i	2
O=C(NC12CC3CC(CC(C3)C1)C2)c1cccc([N+](=O)[O-])c1	i	i	29	i	i	-4
O=C(Cc1cccs1)Nc1ccc(-c2nc3ccccc3[nH]2)cc1	i	i	-13	i	i	-1
COc1ccc(Nc2nc(-c3cccs3)cs2)c(OC)c1	i	i	80*	i	i	2
O=C(C1=C(O)C(=O)N(CC2CCCO2)C1c1ccccc1[N+](=O)[O-])c1ccco1 (stereo not drawn)	i	i	32	i	i	8
CN(C(=O)c1ccc(C#N)cc1)c1nnc(-c2cnccn2)s1	i	-5.2*	15	i	i	3
SMILES	ANO1 block	ANO1 activ	PHOSPHO1 block	CHT allo act	CHT block	HDAC3 inhib
CCCc1ccc(C(C)NC(=S)NC2CCCCC2)cc1 (stereo not drawn)	100*	i	13	i	i	?
COc1cc(OC)c2c(c1)C(=O)c1cc(OC)cc(OC)c1C2=O	i	i	107*	i	i	2
COc1ccccc1-c1cc(C(=O)NC(C)C)no1	i	i	60*	i	i	4
Cc1ccc(CNCCCSc2ncccn2)cc1	i	i	·	i	i	1
Cc1cc(/C=C2\SC(=S)NC2=O)c(C)n1C	i	i	88*	i	i	9
Cc1cccc2c(C(=O)N3CCN(C(=O)c4ccco4)CC3)cc(-c3cccc(Br)c3)nc12	100*	i	38	i	i	11
COc1ccccc1N1CC(C(=O)NCCC2=CCCCC2)CC1=O (stereo not drawn)	·	i	·	·	·	-10
CC(C)(C)OC(=O)NCCCCCc1nnc(SCc2c(F)cccc2Cl)o1	100*	i	46	i	i	-1
CCOC(=O)N1CCN(c2ccc(O)cc2)CC1	i	i	63*	i	i	5
O=C(C[n+]1cc(-c2ccccc2)n2c1CCCCC2)c1ccc(Cl)cc1	i	i	-8	i	i	6
O=C(CC(C(=O)O)c1ccccc1)c1cccs1 (stereo not drawn)	i	i	4	i	i	-7
CC1(C)Cc2ccccc2C2=NNC(=O)C2=N1	i	i	8	i	i	5
Cc1ccc(-n2c(Cn3nc(C(F)F)cc3C(F)F)n[nH]c2=S)cc1	i	i	100*	i	i	-7
O=C(Oc1ccc(-c2nnco2)cc1)c1ccco1	i	i	·	i	i	63*
CCOC(=O)c1cnc2ccc(OCC)cc2c1NCc1ccccc1	100*	i	-4	i	i	-7
COc1ccc(O)c(C(=O)c2cnn(C(=O)c3cc(C)oc3C)c2)c1	i	i	-10	i	i	-1
CCOC(=O)C1(Cc2cccc(OC)c2)CCCN(Cc2nccn2CC)C1 (stereo not drawn)	i	i	60*	i	i	-3
